Measured values as given in PMC3218832.

Tests used:
Assay in all cases: protein binding microarray; high values mean tight binding
Conditions in all cases: dsDNA, one strand shown
[1] = target: RELARELA (p65 homodimer) (Homo sapiens, UniProt Q04206 1-307)
[2] = target: p50p50 homodimer (Homo sapiens, UniProt P19838 7-356)
[3] = target: T1, p52p52 homodimer (Homo sapiens, UniProt Q00653 4-332)
T1 sequence: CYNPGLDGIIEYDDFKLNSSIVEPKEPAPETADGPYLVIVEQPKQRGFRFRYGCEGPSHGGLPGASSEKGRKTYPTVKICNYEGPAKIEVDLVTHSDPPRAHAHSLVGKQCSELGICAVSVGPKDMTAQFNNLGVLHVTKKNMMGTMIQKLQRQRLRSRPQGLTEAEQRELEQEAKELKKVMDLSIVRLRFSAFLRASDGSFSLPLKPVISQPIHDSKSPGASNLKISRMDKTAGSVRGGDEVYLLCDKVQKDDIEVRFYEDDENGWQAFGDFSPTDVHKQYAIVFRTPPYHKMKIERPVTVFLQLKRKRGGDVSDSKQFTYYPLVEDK

[4] = target: RELA (p65) subunit of heterodimer;p50 subunit (Homo sapiens;Homo sapiens, UniProt Q04206;P19838 1-307;7-356)
[5] = target: RELA (p65) subunit of heterodimer;p52 subunit (Homo sapiens;Homo sapiens, UniProt Q04206;Q00653 1-307;4-332)
[6] = target: RELB subunit;p50 subunit (Homo sapiens;Homo sapiens, UniProt Q01201;P19838 120-401;7-356)
[7] = target: T2, RELB subunit;p52 subunit (Homo sapiens;Homo sapiens, UniProt Q01201;Q00653 120-401;4-332)
T2 sequence 1: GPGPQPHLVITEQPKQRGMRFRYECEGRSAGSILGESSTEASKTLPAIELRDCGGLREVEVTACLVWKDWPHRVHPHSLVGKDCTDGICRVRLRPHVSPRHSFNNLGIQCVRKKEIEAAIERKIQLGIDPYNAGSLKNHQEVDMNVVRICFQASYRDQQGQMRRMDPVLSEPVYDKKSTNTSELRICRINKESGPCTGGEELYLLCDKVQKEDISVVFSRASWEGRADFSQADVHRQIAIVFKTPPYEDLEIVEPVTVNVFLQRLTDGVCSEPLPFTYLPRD
T2 sequence 2: T1 sequence

[8] = target: C-Rel subunit;p50 subunit (Homo sapiens;Homo sapiens, UniProt Q04864;P19838 1-285;7-356)
[9] = target: T3, C-Rel subunit;p52 subunit (Homo sapiens;Homo sapiens, UniProt Q04864;Q00653 1-285;4-332)
T3 sequence 1: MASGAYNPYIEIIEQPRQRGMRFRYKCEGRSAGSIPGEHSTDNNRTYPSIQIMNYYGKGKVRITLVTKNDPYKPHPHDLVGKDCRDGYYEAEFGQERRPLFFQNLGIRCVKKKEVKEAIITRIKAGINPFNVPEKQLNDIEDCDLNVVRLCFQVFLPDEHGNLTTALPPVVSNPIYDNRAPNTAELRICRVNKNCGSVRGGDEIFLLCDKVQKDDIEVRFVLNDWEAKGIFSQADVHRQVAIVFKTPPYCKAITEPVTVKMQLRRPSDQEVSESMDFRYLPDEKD
T3 sequence 2: T1 sequence

Sequence of p50p50 homodimer (P19838 7-356): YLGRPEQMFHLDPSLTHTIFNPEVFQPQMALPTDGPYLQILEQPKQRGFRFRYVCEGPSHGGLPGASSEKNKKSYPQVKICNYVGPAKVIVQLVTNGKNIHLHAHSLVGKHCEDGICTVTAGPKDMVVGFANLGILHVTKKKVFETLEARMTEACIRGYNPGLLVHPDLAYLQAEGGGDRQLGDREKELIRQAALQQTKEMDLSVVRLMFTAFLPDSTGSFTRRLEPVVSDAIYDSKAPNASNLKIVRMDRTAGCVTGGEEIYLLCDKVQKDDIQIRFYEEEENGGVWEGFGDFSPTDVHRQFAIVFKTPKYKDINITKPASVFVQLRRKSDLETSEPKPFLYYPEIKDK
Sequence of RELARELA (p65 homodimer) (Q04206 1-307): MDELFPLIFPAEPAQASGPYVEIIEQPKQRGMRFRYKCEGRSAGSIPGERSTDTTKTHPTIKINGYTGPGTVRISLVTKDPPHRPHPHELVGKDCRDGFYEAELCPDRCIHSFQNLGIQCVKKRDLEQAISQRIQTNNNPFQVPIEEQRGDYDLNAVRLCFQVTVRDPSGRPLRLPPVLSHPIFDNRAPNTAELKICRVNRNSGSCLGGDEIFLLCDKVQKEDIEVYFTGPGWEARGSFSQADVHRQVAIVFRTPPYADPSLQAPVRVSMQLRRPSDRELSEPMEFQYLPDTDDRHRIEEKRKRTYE
Sequence of RELA (p65) subunit of heterodimer;p50 subunit (Q04206 1-307, chain 1 of 2): as the sequence (Q04206 1-307) above
Sequence of RELA (p65) subunit of heterodimer;p50 subunit (P19838 7-356, chain 2 of 2): as the sequence (P19838 7-356) above

Sequence	binding signal [1] [z-score]	binding signal [2] [z-score]	binding signal [3] [z-score]	binding signal [4] [z-score]	binding signal [5] [z-score]	binding signal [6] [z-score]	binding signal [7] [z-score]	binding signal [8] [z-score]	binding signal [9] [z-score]
AGAAACGTCCT	-0.192	-1.17	-0.534	-0.997	-0.794	-0.947	-0.798	-1.13	-0.812
CAAGGTATCCC	-0.591	-0.9	-0.296	-0.874	-0.575	-0.488	-0.446	-0.834	-0.451
GAGTATTTCCC	2.24	0.925	1.05	1.27	1.1	0.527	0.505	1.24	1.14
AGATGGCTCCC	-0.478	-1.77	-0.619	-0.849	-0.797	-0.91	-0.841	-1.25	-0.874
GAAGTACCCCC	0.109	1.25	0.815	1.31	1.14	1.27	1.33	0.887	0.946
CGGATTGCCCC	2	0.548	0.518	1.35	0.991	0.497	0.607	1.07	0.987
CAAAAAGTCCC	2.29	1.2	2.38	1.75	1.58	2.23	1.75	1.53	2.25
GGAGGTACCCT	-0.125	0.0465	-0.0665	0.0938	0.0265	0.0938	-0.25	-0.0429	0.0544
GGGTGTTCCCC	1.97	0.783	3.21	2.14	2.7	2.21	2.06	1.68	2.56
CAAAGGGTCCC	-0.377	-0.186	-0.0557	-0.357	-0.288	0.0439	-0.0611	-0.397	-0.359
CGAGGCTTCCT	-0.994	-2.47	-0.827	-1.09	-1.19	-1.31	-1.05	-1.49	-1.05
CGATTAATCCC	0.0967	-0.315	-0.0861	-0.0553	-0.137	0.0473	-0.161	-0.0218	-0.299
GGAGTCGTCCT	-0.136	-1.28	-0.582	-0.993	-0.875	-1.03	-0.714	-1.4	-0.812
CAAAGTTTCCT	0.729	-0.548	-0.572	-0.313	-0.494	-0.737	-0.489	-0.0288	-0.21
AAAGTGGTCCC	-0.237	0.456	0.16	-0.319	-0.267	0.24	-0.0596	-0.25	-0.422
CAGTGACCCCT	-0.538	-0.115	-0.0283	-0.321	-0.373	-0.303	-0.116	-0.672	-0.427
CAGGTTTCCCT	0.821	1.16	1.21	1.39	1.33	1.28	1.76	1.26	0.893
AGAGGTCTCCC	0.0815	-0.751	-0.27	-0.391	-0.315	-0.0782	-0.00582	-0.507	-0.363
GAATAGCTCCC	-0.473	-0.795	-0.577	-0.627	-0.84	-0.753	-0.873	-1.16	-0.82
CAGGGATCCCC	0.967	0.94	0.898	1.56	1.23	1.11	1.1	1.1	1.31
GAAGGCTCCCT	-0.795	-1.03	-0.473	-0.74	-0.784	-0.594	-0.67	-1.02	-0.773
GAATGGCCCCT	-0.247	0.432	0	0.128	0.262	0.27	0.242	-0.321	-0.168
AGATGAATCCT	-0.706	-1.32	-0.542	-1	-0.972	-1.28	-1.16	-1.39	-0.907
CGATAGCCCCC	-0.556	0.93	0.275	0.352	0.57	0.492	0.523	0.288	0.258
AGATGGTTCCT	-0.148	-2.29	-0.605	-0.843	-0.727	-0.879	-0.835	-1.36	-0.824
AAATAACCCCC	0.321	1.39	1.6	1.69	1.48	1.69	1.68	1.32	1.39
AAAGATGTCCC	0.336	0.646	0.345	0.492	0.185	0.741	0.487	0.497	-0.0919
GGAGAAGTCCT	0.391	-0.831	-0.506	-0.525	-0.585	-0.798	-0.864	-0.433	-0.307
AGATATCTCCT	-0.509	-1.24	-0.623	-0.927	-1.03	-1.19	-1.06	-1.37	-0.83
AGGTATTTCCC	2.88	0.816	2.74	1.5	2.11	1.27	1.85	1.43	2.34
